Measurements published in the supplement of paper PMC10849652.
The full data set covers some 8,800 targets. This sample favours those with a hit. About 0.5% of all pairs of compound and target were hits.

Legend:
Assay in all cases: log2 fold change, soluble protein after heating vs DMSO (PISA); higher = thermal stabilisation; K562 lysate, 10 uM; active = over 0.2 and 3.5 SD of the protein, either way, in both replicates (recomputed)
[1] = compound: C#Cc1cccc(Nc2ncnc3cc(OCCOC)c(OCCOC)cc23)c1 [erlotinib]
Summary of the method: (§1)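 A 30 min treatment with 10 μM compound was applied to crude K562 extract at 1 mg/mL protein in PBS pH 7.4 with 1 mM MgCl2. Heating for 3 min spanned 48°C-58°C, after which aliquots were pooled, adjusted to 0.5% NP-40 at 4°C and spun at 21,000xg for 90 min. TMTpro 16plex LC-MS/MS of the supernatant, with channel sums equalised, gave values recorded as log-two fold change in thermal stability against solvent controls, from duplicates.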

[2] = compound: C/C(=N\NC(=O)C1=CC(=CC=C1)S(=O)(=O)N2CCOCC2)/C3=C(C=CC(=C3)Cl)O
Summary of the method: as §1

[3] = compound: C1=CC(=CC=C1C2=NC3=C(N2)C=C(C=C3)C(=O)N)OC4=CC=C(C=C4)Cl
Summary of the method: as §1

[4] = compound: C1=CC2=C(C=CC(=C2)/C=C\3/C(=O)NC(=NCC4=CC=CS4)S3)N=C1
Summary of the method: as §1

[5] = compound: C1=CC2=NC=CN=C2C=C1/C=C/3\C(=O)NC(=O)S3
Summary of the method: as §1

[6] = compound: C1=CC=C(C=C1)C2=NC(=C(N2)C3=CC=NC=C3)C4=CC(=C(C=C4)Cl)O
Summary of the method: as §1

[7] = compound: C1=CC=C2C(=C1)C3=NNC4=CC=CC(=C43)C2=O
Summary of the method: as §1

[8] = compound: C1CCN(C1)C(=O)NC2=CC=CC(=C2)NC3=NC=C(C(=N3)NCCC4=CN=CN4)Br
Summary of the method: as §1

[9] = compound: C1CN(CCC1(CC2=CC=C(C=C2)Cl)N)C3=NC=NC4=C3C=CN4
Summary of the method: as §1

[10] = compound: C1COCCN1CCN2C3=CC=CC=C3N=C2NC(=O)C4=CC(=CC=C4)[N+](=O)[O-] [IRAK-1-4 Inhibitor I]
Summary of the method: as §1

[11] = compound: C=CC(=O)N1CCC[C@@H](n2nc(-c3ccc(Oc4ccccc4)cc3)c3c(N)ncnc32)C1 [ibrutinib]
Summary of the method: as §1

[12] = compound: CC(=O)c1cnc2ccc(-c3cc(Cl)c(O)c(Cl)c3)nc2c1N[C@H]1CC[C@H](CN(C)C)CC1
Summary of the method: as §1

[13] = compound: CC(C)(C)Cn1c(N)nc2ccc(-c3[nH]c(C(C)(C)C)nc3-c3ccc(F)cc3)nc21 [ralimetinib]
Summary of the method: as §1

[14] = compound: CC(C)(O)CC(=O)NCCn1ccc2ncnc(Nc3ccc(Oc4cccc(C(F)(F)F)c4)c(Cl)c3)c21
Summary of the method: as §1

[15] = compound: CC(C)C1=C2N=C(C=C(N2N=C1)NCC3=CC=CC=C3)NCCCCCCN
Summary of the method: as §1

[16] = compound: CC1=C(C(CC(=O)N1)C2=CC=C(C=C2)C(F)(F)F)C(=O)NC3=C(C=C4C(=C3)C=NN4)F
Summary of the method: as §1

[17] = compound: CC1=C(C2=C(C=C1)C(=O)C3=CC=CC=C3N2CCCN)C
Summary of the method: as §1

[18] = compound: CC1=C(C=C(C=C1)NC(=O)C2=CC(=CC=C2)C(C)(C)C#N)NC3=CC4=C(C=C3)N=CN(C4=O)C
Summary of the method: as §1

[19] = compound: CC1=C(C=C(C=C1)NC(=O)C2=CC(=CC=C2)N(C)C)NC(=O)C3=CC=C(C=C3)O
Summary of the method: as §1

[20] = compound: CC1=CC=C(C=C1)SC2=C3C=C(SC3=CN=C2)C(=O)N
Summary of the method: as §1

Measured: log2 fold change

HMGCS1 (UniProt Q01581)
Sequence of UniProt Q01581 (Q01581 whole entry, looked up): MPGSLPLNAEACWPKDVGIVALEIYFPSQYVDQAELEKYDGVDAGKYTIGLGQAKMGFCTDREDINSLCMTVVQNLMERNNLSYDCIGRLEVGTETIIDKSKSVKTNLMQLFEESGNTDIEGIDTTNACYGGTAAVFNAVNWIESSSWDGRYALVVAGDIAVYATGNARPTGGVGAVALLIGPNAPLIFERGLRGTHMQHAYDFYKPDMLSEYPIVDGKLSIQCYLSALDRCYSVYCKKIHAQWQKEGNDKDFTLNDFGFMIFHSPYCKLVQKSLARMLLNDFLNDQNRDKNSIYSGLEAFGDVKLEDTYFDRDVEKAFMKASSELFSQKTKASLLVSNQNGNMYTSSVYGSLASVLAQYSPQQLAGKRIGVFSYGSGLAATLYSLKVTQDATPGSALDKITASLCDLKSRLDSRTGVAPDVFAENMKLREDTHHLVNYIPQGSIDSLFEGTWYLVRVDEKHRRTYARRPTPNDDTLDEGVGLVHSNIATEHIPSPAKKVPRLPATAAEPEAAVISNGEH
inactive: [1] -0.003 | [2] -0.035 | [3] 0.006 | [4] -0.001 | [5] -0.005 | [6] 0.014 | [7] 0.004 | [8] 0.003 | [9] 0.012 | [10] -0.009 | [11] -0.012 | [12] -0.006 | [13] 0.012 | [14] -0.01 | [15] -0.001 | [16] -0.011 | [17] 0.013 | [18] -0.001 | [19] 0.006 | [20] 0.015

GSTM2 (UniProt P28161)
Sequence of UniProt P28161 (P28161 whole entry, looked up): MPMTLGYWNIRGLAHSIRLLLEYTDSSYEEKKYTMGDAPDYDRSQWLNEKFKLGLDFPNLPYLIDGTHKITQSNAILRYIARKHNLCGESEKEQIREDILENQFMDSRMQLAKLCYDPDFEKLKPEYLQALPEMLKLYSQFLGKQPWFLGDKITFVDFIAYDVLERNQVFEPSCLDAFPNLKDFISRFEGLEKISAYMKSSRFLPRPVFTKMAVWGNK
inactive: [1] -0.083 | [2] 0.041 | [3] -0.038 | [4] -0.007 | [5] 0.079 | [6] -0.008 | [7] -0.012 | [8] -0.021 | [9] -0.054 | [10] 0.037 | [11] 0.081 | [12] 0.009 | [13] -0.006 | [14] -0.067 | [15] -0.021 | [16] -0.119 | [17] -0.033 | [19] 0.004 | [20] -0.021

HNRNPD isoform 2 (UniProt Q14103)
Sequence of UniProt Q14103 (Q14103 whole entry, looked up): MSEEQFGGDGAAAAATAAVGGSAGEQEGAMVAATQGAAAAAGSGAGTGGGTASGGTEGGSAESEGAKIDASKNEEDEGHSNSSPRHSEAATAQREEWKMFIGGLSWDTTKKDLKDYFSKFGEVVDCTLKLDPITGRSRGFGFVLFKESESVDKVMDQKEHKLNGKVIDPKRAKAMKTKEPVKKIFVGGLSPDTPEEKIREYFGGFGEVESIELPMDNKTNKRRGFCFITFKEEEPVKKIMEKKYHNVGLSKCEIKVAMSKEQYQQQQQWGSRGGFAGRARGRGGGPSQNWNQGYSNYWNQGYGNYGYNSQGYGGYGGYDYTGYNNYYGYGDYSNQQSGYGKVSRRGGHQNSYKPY
inactive: [1] -0.001 | [2] -0.014 | [3] -0.022 | [4] -0.027 | [5] 0.049 | [6] 0.014 | [7] -0.023 | [8] 0.012 | [9] -0.009 | [10] 0.018 | [11] 0 | [12] -0.142 | [13] -0.039 | [14] -0.01 | [15] 0.016 | [16] -0.046 | [17] 0.001 | [18] 0.034 | [19] -0.014 | [20] -0.011

IMMT (UniProt C9J406)
inactive: [1] 0.077 | [2] 0.041 | [3] -0.028 | [4] 0.001 | [5] 0.043 | [6] 0.028 | [7] -0.032 | [8] -0.222 | [9] 0.325 | [10] -0.016 | [11] 0.119 | [12] 0.046 | [13] 0.126 | [14] -0.14 | [15] -0.096 | [16] 0.099 | [17] -0.03 | [18] -0.002 | [19] 0.012 | [20] -0.015

GMDS (UniProt O60547)
Sequence of UniProt O60547 (O60547 whole entry, looked up): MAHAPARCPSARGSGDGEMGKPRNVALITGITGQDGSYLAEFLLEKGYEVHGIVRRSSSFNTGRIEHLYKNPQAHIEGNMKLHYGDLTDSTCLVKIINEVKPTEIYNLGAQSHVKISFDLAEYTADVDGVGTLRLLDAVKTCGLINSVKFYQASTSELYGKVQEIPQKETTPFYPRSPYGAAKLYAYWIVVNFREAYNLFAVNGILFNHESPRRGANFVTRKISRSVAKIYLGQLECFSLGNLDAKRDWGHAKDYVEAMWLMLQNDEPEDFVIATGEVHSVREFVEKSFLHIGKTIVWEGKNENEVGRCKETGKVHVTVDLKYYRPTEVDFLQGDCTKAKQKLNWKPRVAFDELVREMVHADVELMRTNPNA
inactive: [1] 0.017 | [2] 0.005 | [3] 0.029 | [4] -0.054 | [5] -0.012 | [6] -0.023 | [7] -0.043 | [8] 0.019 | [9] 0.036 | [10] 0.01 | [11] 0.042 | [12] -0.018 | [13] 0.025 | [14] 0.01 | [15] -0.023 | [16] 0.031 | [17] 0.022 | [18] 0.027 | [19] 0.008 | [20] 0.015

HAUS3 (UniProt Q68CZ6)
inactive: [1] 0.022 | [2] 0.01 | [3] -0.033 | [4] 0.016 | [5] -0.028 | [6] 0.004 | [7] -0.06 | [8] -0.045 | [9] 0.019 | [10] 0.025 | [11] -0.025 | [12] -0.021 | [13] 0.009 | [14] -0.019 | [15] 0.001 | [16] 0.022 | [17] 0.026 | [18] 0.014 | [19] 0.025 | [20] 0.025

HDAC10 (UniProt Q969S8)
inactive: [1] 0.064 | [2] 0.126 | [3] 0.035 | [4] -0.155 | [5] -0.201 | [6] -0.111 | [7] -0.043 | [8] -0.204 | [9] 0.053 | [10] 0.016 | [11] -0.038 | [12] 0.019 | [13] -0.106 | [14] 0.144 | [15] -0.207 | [16] -0.11 | [17] -0.088 | [18] 0.037 | [19] 0.022 | [20] 0.017

ITGB1BP2 (UniProt Q9UKP3)
Sequence of UniProt Q9UKP3 (Q9UKP3 whole entry, looked up): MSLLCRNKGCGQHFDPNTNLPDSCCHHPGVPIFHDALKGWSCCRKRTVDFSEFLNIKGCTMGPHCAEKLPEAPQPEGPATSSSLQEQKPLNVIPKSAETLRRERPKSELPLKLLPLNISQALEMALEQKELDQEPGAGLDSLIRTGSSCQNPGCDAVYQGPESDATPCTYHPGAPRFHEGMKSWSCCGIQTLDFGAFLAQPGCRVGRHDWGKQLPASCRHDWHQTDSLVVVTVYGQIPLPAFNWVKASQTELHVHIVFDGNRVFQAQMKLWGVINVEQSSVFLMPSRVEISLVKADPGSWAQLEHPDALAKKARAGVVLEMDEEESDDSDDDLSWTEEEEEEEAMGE
inactive: [2] 0.017 | [4] -0.001 | [7] 0.039 | [8] -0.117 | [9] 0.09 | [17] 0.139

HMGA1 isoform 2 (UniProt P17096)
Sequence of UniProt P17096 (P17096 whole entry, looked up): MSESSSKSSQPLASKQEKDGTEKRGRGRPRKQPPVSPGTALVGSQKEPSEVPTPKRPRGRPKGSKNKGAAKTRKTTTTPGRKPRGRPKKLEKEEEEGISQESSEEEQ
inactive: [1] 0.042 | [3] -0.043 | [6] 0.022 | [10] 0 | [12] 0.053 | [13] -0.122 | [14] 0.088 | [15] -0.029 | [16] 0.047 | [17] -0.229 | [18] -0.034 | [19] 0.054 | [20] 0.01

IPP (UniProt Q9Y573)
Sequence of UniProt Q9Y573 (Q9Y573 whole entry, looked up): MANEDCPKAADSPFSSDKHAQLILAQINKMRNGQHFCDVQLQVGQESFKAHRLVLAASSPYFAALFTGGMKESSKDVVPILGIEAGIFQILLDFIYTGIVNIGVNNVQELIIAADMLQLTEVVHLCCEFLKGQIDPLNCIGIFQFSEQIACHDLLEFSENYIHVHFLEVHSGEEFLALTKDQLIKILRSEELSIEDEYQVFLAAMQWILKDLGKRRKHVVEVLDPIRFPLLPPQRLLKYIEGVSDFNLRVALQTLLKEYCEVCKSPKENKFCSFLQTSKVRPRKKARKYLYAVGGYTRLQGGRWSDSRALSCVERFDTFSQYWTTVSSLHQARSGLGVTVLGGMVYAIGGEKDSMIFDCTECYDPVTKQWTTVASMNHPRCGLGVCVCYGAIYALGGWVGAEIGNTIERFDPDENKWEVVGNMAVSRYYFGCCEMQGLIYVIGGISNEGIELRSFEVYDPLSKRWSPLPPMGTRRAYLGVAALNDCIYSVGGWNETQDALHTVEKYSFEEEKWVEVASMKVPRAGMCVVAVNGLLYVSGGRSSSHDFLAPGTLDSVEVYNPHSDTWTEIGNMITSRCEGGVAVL
inactive: [1] -0.04 | [2] -0.192 | [3] -0.017 | [4] -0.181 | [6] 0.025 | [7] -0.105 | [8] 0.179 | [9] 0.041 | [10] -0.035 | [12] 0.042 | [13] 0.14 | [14] -0.056 | [15] -0.073 | [17] -0.006 | [19] 0.088 | [20] -0.044

ITPR2 (UniProt Q14571)
inactive: [1] 0.058 | [3] 0.163 | [6] -0.051 | [10] 0.021 | [12] -0.04 | [13] 0.069 | [14] -0.233 | [15] 0.063 | [16] -0.137 | [17] -0.072 | [19] -0.031 | [20] -0.322

HECW2 (UniProt Q9P2P5)
Sequence of UniProt Q9P2P5 (Q9P2P5 whole entry, looked up): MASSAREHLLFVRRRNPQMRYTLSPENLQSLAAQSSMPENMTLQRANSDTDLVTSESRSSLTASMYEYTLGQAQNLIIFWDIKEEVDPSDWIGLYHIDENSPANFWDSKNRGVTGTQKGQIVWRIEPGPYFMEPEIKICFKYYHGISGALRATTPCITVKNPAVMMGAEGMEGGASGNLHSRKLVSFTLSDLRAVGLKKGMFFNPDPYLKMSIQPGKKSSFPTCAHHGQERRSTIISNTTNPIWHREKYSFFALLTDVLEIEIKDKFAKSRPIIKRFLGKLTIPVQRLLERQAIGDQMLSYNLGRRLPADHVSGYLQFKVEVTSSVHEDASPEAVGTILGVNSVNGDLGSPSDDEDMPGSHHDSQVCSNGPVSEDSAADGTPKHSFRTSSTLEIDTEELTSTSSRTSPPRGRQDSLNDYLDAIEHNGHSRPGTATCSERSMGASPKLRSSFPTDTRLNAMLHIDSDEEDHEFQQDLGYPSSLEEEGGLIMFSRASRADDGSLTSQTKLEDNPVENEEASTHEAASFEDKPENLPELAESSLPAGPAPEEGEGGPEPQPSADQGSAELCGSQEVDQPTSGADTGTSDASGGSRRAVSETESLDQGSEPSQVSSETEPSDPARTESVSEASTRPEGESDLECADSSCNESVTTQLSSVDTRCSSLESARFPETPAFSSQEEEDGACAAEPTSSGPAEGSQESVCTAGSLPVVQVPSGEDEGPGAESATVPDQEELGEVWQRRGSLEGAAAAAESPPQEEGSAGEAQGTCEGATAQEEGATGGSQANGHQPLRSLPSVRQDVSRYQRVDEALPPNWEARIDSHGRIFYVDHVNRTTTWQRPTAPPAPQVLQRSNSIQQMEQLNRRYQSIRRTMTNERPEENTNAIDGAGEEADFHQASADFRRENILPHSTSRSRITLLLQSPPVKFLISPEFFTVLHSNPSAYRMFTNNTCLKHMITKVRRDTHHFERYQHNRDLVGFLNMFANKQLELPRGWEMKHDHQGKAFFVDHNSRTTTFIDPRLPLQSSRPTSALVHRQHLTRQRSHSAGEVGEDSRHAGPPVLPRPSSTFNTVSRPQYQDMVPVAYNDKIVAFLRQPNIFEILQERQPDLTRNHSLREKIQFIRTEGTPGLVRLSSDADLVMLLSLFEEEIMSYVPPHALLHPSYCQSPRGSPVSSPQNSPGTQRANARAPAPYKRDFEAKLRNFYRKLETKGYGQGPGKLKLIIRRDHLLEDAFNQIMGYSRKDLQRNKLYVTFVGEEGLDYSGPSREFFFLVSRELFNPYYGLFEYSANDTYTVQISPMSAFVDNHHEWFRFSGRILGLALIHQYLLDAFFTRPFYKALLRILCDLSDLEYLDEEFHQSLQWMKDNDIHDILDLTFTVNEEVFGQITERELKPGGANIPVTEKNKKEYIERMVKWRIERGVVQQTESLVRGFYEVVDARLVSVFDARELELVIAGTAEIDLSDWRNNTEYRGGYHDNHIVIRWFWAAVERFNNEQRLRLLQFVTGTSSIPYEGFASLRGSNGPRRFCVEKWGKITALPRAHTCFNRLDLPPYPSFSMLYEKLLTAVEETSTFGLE
inactive: [1] -0.012 | [2] 0.009 | [3] -0.093 | [4] 0.013 | [6] -0.075 | [7] 0.023 | [8] 0.029 | [9] -0.118 | [10] 0.082 | [13] 0.106 | [14] -0.148 | [15] -0.036 | [16] 0.019 | [17] -0.091 | [18] 0.116 | [19] 0.073

KATNBL1 (UniProt Q9H079)
Sequence of UniProt Q9H079 (Q9H079 whole entry, looked up): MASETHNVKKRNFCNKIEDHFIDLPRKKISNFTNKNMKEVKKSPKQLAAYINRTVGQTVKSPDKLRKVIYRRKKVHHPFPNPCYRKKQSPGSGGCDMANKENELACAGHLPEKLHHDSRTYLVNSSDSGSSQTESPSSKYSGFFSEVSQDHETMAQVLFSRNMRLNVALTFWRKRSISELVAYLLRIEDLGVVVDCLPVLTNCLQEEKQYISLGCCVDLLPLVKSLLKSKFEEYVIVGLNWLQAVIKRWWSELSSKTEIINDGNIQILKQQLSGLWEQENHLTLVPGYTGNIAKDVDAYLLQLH
active: [9] -0.687
inactive: [1] -0.012 | [2] 0.009 | [3] -0.02 | [4] 0.064 | [7] -0.001 | [8] 0.045 | [12] -0.002 | [15] 0.156 | [16] -0.029 | [17] -0.002 | [18] 0.082 | [20] -0.025

GPN2 (UniProt Q9H9Y4)
active: [8] -0.241
inactive: [1] -0.022 | [2] 0.089 | [3] 0.032 | [4] 0.043 | [6] -0.041 | [7] -0.056 | [9] -0.062 | [10] -0.027 | [12] -0.022 | [13] 0.12 | [14] 0.028 | [15] -0.042 | [16] 0.036 | [17] 0.025 | [18] 0.067 | [19] 0.057 | [20] 0.019

IMPDH2 (UniProt H0Y4R1)
inactive: [2] -0.014 | [4] 0.023 | [5] -0.118 | [6] -0.155 | [7] -0.029 | [8] 0.099 | [9] 0.076 | [10] 0.037 | [11] -0.025 | [12] -0.047 | [13] -0.069 | [14] -0.112 | [16] -0.019 | [17] 0.032 | [18] -0.04 | [19] 0.062 | [20] 0.032

HYDIN (UniProt Q4G0P3)
inactive: [2] -0.022 | [4] 0.005 | [7] 0.036 | [8] -0.054 | [9] 0.022 | [10] 0.712 | [12] -0.076 | [13] 0.148 | [14] -0.071 | [17] -0.05 | [19] -0.107 | [20] 0.017
active: [6] 1.34

IRS2 (UniProt Q9Y4H2)
inactive: [1] 0.04 | [3] -0.099 | [5] 0.164 | [6] 0.143 | [10] -0.009 | [11] -0.089 | [12] -0.209 | [13] 0.014 | [14] 0.047 | [15] 0.03 | [16] 0.049 | [17] -0.079 | [18] 0.118 | [19] -0.051 | [20] 0.254

HOMER3 (UniProt Q9NSC5)
Sequence of UniProt Q9NSC5 (Q9NSC5 whole entry, looked up): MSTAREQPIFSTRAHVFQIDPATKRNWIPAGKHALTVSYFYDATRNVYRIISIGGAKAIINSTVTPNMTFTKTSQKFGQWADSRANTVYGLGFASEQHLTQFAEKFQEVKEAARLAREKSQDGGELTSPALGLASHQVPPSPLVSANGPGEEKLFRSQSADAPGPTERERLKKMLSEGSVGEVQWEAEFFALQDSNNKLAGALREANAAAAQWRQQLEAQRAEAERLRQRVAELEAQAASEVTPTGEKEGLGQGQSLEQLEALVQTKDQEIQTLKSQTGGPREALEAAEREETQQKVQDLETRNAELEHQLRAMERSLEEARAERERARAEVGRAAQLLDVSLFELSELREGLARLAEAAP
inactive: [5] -0.078 | [11] -0.095 | [12] -0.01 | [18] -0.028 | [20] 0.048

KDM5B isoform 2 (UniProt Q9UGL1)
inactive: [1] 0.07 | [2] 0.03 | [3] 0.006 | [4] -0.021 | [5] 0.031 | [6] 0.012 | [7] -0.074 | [8] -0.035 | [9] 0.099 | [10] 0.011 | [11] -0.075 | [12] -0.046 | [13] -0.083 | [14] -0.165 | [15] -0.072 | [17] -0.129 | [18] -0.016 | [19] -0.095 | [20] -0.098
